# Rows were chosen to be rich in hits. Some 2.5% of all compounds tested hit in one or more screens of this group.
# Ecoli rRNA inh: selective bacterial rRNA inhibition in E. coli | E. coli WT GFP vs humanized-ribosome RFP mutants, fluorescence, 24 h; hits give low values; DMSO median 0, no signal -100 | GFP signal change (wild-type ribosome), % (no concentration beside the values) | 350,000 tested, 1.6% active | AID 720706;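 active = significant combined selectivity score with lowered wild-type GFP, culture density cut under 30%, mutant RFP and density less affected; inactive = any of these conditions unmet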
# NSD2 HMT inh: NSD2 (human) methyltransferase inhibition | O96028 | NSD2 peptide methylation, AlphaScreen, 120 min | inhibition, % at 12.5 µM | 310,000 tested, 0.54% active | AID 743445; in the data active = inhibition above about 50%
# AF4-AF9 inh: MLL-AF4/AF9 protein interaction inhibition | 350,000 tested, 0.47% active | P42568 | AlphaScreen, biotin-AF4 peptide binding to FLAG-AF9 | inhibition, % at 10 µM;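 active = every replicate reaching a set inhibition limit, whatever the replicate mean, cut at about 25% in these data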;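 also: 0% = plate neutral control median and 100% = total signal loss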
# RAD52 inh: RAD52 (human) annealing inhibition. P43351. recombinant RAD52 DNA annealing, FRET fluorescence. inhibition, % at 18.7 µM. 360,000 tested, 0.46% active. AID 651710;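 active = every replicate showing at least 50% inhibition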
# Target sequence (P43351 whole entry, looked up): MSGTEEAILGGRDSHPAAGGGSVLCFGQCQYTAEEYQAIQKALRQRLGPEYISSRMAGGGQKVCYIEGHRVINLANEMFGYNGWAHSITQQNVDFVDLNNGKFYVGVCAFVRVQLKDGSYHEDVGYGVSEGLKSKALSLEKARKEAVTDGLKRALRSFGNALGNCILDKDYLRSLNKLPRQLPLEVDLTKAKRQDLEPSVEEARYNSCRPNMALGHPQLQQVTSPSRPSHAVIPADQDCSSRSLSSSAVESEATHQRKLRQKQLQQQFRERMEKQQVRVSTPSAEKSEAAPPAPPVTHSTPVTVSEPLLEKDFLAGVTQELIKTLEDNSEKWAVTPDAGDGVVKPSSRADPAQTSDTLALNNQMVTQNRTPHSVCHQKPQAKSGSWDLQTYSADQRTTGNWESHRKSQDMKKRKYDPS
# Casp6 inh: caspase-6 (human) enzyme inhibition; purified caspase-6, Z-VEID-R110 cleavage fluorescence; inhibition, % at 12.5 µM; AID 686996; P55212; 350,000 tested, 0.53% active;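 active = mean inhibition across replicates at least about 35%, with every replicate also reaching that limit, limit read from the data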;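 also: 0% = median of neutral control wells and 100% = no fluorescence left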
# AlphaScreen art: AlphaScreen assay artifact in NSD2 counter-screen; shares compounds with NSD2 HMT inh; AlphaScreen artifact counterscreen, preloaded methylated H4 peptide; AC35, µM (highest dose often 10 µM), inactives show top-dose activity change, negative = signal loss; 1,500 tested, 9.4% active; call rule not given here
# * marks the source's active call; other numbers are inactive results; i = inactive; / = not tested or not shown.
SMILES,Ecoli rRNA inh,NSD2 HMT inh,AF4-AF9 inh,RAD52 inh,Casp6 inh,AlphaScreen art
Cc1ccccc1NC(=S)Nc1cccc2cnccc12,-2,104*,1,7,17,6%
Cc1ccccc1C1c2[nH]c3ccccc3c2CCN1Cc1cccn1-c1ncccn1 (centres undefined),-1,-1,21,-21,1,/
COc1ccc(C(=O)Oc2ccc(/C=N/Nc3ccc(Cl)c(C(=O)O)c3)cc2OC)cc1,-8,85*,4,-18,17,-6%
CC(C)CC#Cc1cnc2c(c1)C(=O)N([C@@H](C)CO)C[C@@H](C)[C@@H](CN(C)C(=O)CC1CC1)O2,/,/,-5,6,3,/
O=C(NCCN1CCC(n2c(=O)[nH]c3ccccc32)CC1)c1ccccc1,16,/,-2,-16,-3,/
CCOc1ccc(NC(=O)CN(c2cccc(C(F)(F)F)c2)S(C)(=O)=O)cc1,/,113*,/,/,/,0%
Cc1cccc(NC(=O)Nc2ccc(S(N)(=O)=O)cc2)c1,-3,1,/,-8,1,/
C[C@@H]1CCCCO[C@@H](CN(C)S(=O)(=O)c2ccc(F)cc2)[C@H](C)CN([C@@H](C)CO)C(=O)c2cc(NS(C)(=O)=O)ccc2O1,1,/,2,-1,2,/
O=C(/C=C/c1ccc(-c2ccccc2)cc1)NCc1cccnc1,-9,62*,2,-14,-2,-2%
COc1ccc(S(=O)(=O)N(C)C[C@@H]2Oc3c(NC(=O)Nc4ccc5c(c4)OCO5)cccc3C(=O)N([C@H](C)CO)C[C@@H]2C)cc1,-11,/,7,-1,-1,/
Cc1cccc(S(=O)(=O)N2C[C@H](O)COC[C@H]3O[C@H](CC(=O)Nc4ccccc4)CC[C@@H]32)c1,i,/,-1,-3,-2,/
C[C@H](CO)N1C[C@H](C)[C@@H](CN(C)C(=O)c2cccnc2)Oc2ncc(C#CCN(C)C)cc2C1=O,1,/,-6,-9,-1,/
CC(C)n1c(NCc2nc3ccccc3n2C)nc2ccccc21,/,120*,/,/,/,5%
Cc1noc(C)c1NC(=O)N(C)C[C@H]1Oc2ccc(NC(=O)Nc3cccc4ccccc34)cc2C(=O)N([C@H](C)CO)C[C@H]1C,1,/,1,8,0,/
C[C@H]1CCCCO[C@H](CN(C)C(=O)c2ccccc2)[C@@H](C)CN([C@@H](C)CO)C(=O)c2cc(N(C)C)ccc2O1,4,/,5,-12,0,/
CCOc1ccc(OCc2ccc(C(=O)N3CCCCC3)o2)cc1,-18,0,3,-12,1,/
CCC(=O)N1[C@H](C#N)[C@@H](c2ccccc2-c2ccccc2)[C@@H]1CO,4,/,-2,-8,3,/
COc1ccc(NS(=O)(=O)c2cccc(C(=O)N3CCCCCC3)c2)cc1,-5,64*,-2,4,-155,-5%
CC1CN(S(=O)(=O)c2cccc(C(=O)N(C)C3CCN(C)CC3)c2)CC(C)O1 (centres undefined),/,2,1,0,-5,/
COc1cc(OC)c(-c2c3cc(O)c(=O)cc-3oc3cc(O)c(O)cc23)cc1OC,75,143*,13,i,64*,0.85µM*
COC(=O)c1ccc(-n2nnnc2SCC(=O)NCc2cccc(C(=O)O)c2)cc1,/,107*,/,/,/,3%
O=C(Nc1ccc2c(c1)CCC2)c1ccccc1F,/,-2,/,/,/,/
COc1ccc(C(=O)Nc2ccc3[nH]ccc3c2)cc1OC,-10,51*,0,-11,1,5%
CC(C)NC(=O)N(C)C[C@@H]1Oc2ccc(NC(=O)NC3CCCCC3)cc2CC(=O)N([C@@H](C)CO)C[C@H]1C,6,/,-3,12,/,/
COc1ccc(CN(C(=O)c2cccc(OC)c2)C2CCS(=O)(=O)C2)cc1 (centres undefined),-1,52*,-1,-5,-1,-3%
Cc1cc(OCC(=O)Nc2ccccc2N2CCCCC2)ccc1C(C)C,3,77*,0,-30,-4,-1%
C=CCNC1=C(Cl)C(=O)c2ccccc2C1=O,/,92*,/,/,/,-16%
[O-][n+]1c(/C=C/c2ccccc2)ccc2ccccc21,3,1,7,-28,1,/
COc1ccc(NC(=O)CC2C(=O)NCCN2C(=O)c2ccc(N(C)C)cc2)cc1 (centres undefined),8,64*,-3,-2,-1,-2%
CCCC(=O)Nc1cc(C)cn(Cc2c(F)cccc2Cl)c1=O,-3,76*,7,-42,5,-8%

# Source: PubChem (Broad Institute)
